Assay [1] in a line: qHTS for Inhibitors of Cell Surface uPA Generation: Validation Assay (AID 493164).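 Note: RAW 264.7 macrophage cells exposed to compound for 18 h.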 In outline: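 Compounds are titrated over seven points (2.45 nM–38.3 uM final) onto pre-plated RAW 264.7 cells and incubated for 18 h. Retained intracellular ATP, measured with ATP-Lite, indicates blocked lethal factor entry.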
Assay [2] addresses phosphoglycerate mutase (Leishmania major) (UniProt Q4Q090). Nature of the assay: qHTS Validation Assay to Find Inhibitors of Phosphoglycerate Mutase (AID 504548). Note: potency is the fitted concentration of half-maximal effect. The following applies: Potency: inhibition qHTS. In outline: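 Lm PGAM at 1.25 nM final with substrate in 100 mM TEA pH 7.6, 5 mM MgCl2, 0.01% Tween-20; 45 min at room temperature. Kinase-GloPlus added, 10 min, end-point luminescence read.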

For assay [3], the target named is Ubiquitin carboxyl-terminal hydrolase 1 (Homo sapiens) (UniProt O94782). Nature of the assay: Inhibitors of USP1/UAF1: Pilot qHTS (AID 504865). Note: nearly all actives have a fitted effect of over 35% in size. Note: potency is the fitted concentration of half-maximal effect. In outline: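 Enzyme-free wells gave the negative control, while test wells held 1nM USP1/UAF1 preincubated with compound for 15 min at room temperature. Ub-Rho at 150nM final started the reaction, and fluorescence at 480/540 nm was recorded kinetically.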

Assay [4] in a line: qHTS for Inhibitors of ATXN expression: Validation of Cytotoxic Assay (AID 588349). Note: potency is the fitted concentration of half-maximal effect. In outline:
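Cytotoxicity counter-screen: HEK293 cells exposed to compound titrations, 72 hr, 37 degrees C. Read-out is intracellular ATP (CellTiter Glo luminescence) as a viability measure.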

Assay [5] in a line: qHTS for Inhibitors of ATXN expression: Validation (AID 588378). Note: nearly all actives have a fitted effect of over 75% in size. Note: potency is the fitted concentration of half-maximal effect. The method, boiled down: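 After a 2 h attachment and 24 h compound incubation, HEK293-ATXN2-FFLuc wells are read for fluorescence at 405 nm excitation/525 nm emission as a viability measure, then for Bright-Glo luminescence reflecting ATXN2 expression.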
In assay [6] the target is Peptidyl-prolyl cis-trans isomerase NIMA-interacting 1 (Homo sapiens) (UniProt Q13526). Nature of the assay: qHTS Validation Assay to Find Inhibitors of Pin1 (AID 504536; active = well fitted inhibition curve with a large enough effect in the polarisation, with a control signal flat, not every such curve was filed as active; the % refers to the polarisation). In outline:
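Fluorescence polarization competition: compounds (titration) displace HiFluor-488-labeled Pin1-1b peptide from Pin1 (0.3 uM final) in pH 7.5 HEPES buffer with DTT, 10 min at room temperature; %Activity normalized to no-enzyme wells, curves fitted.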

Assay [7] addresses Phosphoglycerate kinase, glycosomal (Trypanosoma brucei brucei) (UniProt P07378). Nature of the assay: qHTS Validation Assay to Find Inhibitors of Phosphoglycerate Kinase (AID 504547). The method, boiled down: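 Compounds are pinned into the substrate/PGK mixture, and GAPDH (100nM final) is added to start the reaction by producing 1,3-BPG. After 60 minutes at room temperature, Kinase-Glo Plus is added and luminescence is measured 10 minutes later.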

Inconclusive results are not listed. Calls of active or inactive are those of the source. Unless noted, calls come from the whole dose curve; as a rule, active = well fitted curve in the direction sought with a large enough effect; inconclusive = small, poorly fitted or top-dose-only effect, or another doubt; inactive = no such curve, though single readings can be large; an effect the other way counts as inactive or inconclusive.

Sequence of phosphoglycerate mutase (Leishmania major) (Q4Q090 1-553): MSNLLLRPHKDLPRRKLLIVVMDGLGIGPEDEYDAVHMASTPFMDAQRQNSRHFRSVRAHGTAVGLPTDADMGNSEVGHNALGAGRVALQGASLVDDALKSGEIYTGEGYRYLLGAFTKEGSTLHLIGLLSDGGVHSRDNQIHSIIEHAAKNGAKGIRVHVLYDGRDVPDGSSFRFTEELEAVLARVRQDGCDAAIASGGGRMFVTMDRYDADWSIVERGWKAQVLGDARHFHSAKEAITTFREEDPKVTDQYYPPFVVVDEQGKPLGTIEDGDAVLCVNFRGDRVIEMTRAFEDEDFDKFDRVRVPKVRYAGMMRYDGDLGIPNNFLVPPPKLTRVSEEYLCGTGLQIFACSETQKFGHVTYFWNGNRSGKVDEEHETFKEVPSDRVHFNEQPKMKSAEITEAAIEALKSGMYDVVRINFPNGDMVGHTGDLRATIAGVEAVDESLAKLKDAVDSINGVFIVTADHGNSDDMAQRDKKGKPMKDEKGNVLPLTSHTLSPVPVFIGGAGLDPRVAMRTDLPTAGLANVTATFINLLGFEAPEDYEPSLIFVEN
Sequence of Ubiquitin carboxyl-terminal hydrolase 1 (Homo sapiens) (O94782 whole entry, looked up): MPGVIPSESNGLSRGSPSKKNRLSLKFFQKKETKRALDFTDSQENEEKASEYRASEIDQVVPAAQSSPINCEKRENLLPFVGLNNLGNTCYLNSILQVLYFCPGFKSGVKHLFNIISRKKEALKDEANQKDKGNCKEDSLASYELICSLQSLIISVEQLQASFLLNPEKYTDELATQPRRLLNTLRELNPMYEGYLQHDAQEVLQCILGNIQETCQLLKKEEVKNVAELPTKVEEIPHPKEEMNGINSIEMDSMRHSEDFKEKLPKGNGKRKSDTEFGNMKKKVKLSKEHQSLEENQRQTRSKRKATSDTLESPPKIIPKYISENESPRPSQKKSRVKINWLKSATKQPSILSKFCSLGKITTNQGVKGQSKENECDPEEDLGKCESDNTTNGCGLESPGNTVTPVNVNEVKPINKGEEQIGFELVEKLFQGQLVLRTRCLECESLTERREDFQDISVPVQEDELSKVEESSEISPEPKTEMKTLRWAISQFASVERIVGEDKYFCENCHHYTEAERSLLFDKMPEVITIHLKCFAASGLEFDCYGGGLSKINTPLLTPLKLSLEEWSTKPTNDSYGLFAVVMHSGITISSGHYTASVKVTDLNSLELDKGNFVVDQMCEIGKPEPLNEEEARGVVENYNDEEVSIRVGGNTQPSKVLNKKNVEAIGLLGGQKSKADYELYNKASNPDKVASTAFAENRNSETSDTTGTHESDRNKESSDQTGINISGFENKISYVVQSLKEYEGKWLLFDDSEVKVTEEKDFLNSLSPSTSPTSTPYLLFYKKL
Sequence of Phosphoglycerate kinase, glycosomal (Trypanosoma brucei brucei) (P07378 whole entry, looked up): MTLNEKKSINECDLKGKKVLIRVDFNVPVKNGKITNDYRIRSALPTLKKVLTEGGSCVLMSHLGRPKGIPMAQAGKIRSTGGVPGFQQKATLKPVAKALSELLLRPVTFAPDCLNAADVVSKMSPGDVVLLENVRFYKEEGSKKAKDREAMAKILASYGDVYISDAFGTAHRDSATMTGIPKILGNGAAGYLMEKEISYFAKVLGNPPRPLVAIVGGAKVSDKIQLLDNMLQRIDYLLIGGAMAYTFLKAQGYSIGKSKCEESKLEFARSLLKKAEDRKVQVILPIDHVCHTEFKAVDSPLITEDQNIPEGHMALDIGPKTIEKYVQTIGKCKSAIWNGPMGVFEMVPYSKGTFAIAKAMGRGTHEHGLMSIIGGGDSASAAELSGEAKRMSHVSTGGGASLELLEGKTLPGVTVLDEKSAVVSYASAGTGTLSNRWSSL
Sequence of Peptidyl-prolyl cis-trans isomerase NIMA-interacting 1 (Homo sapiens) (Q13526 whole entry, looked up): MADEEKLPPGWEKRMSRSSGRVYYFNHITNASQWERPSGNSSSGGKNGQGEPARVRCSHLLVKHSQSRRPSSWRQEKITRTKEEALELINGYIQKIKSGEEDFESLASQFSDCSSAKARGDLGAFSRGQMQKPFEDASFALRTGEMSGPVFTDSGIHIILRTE

As for `CSc1nc(N)c2ncn([C@@H]3O[C@H](COP(=O)(O)OP(=O)(O)O)C(O)[C@H]3O)c2n1` (some centres not stated), the call in assay [1] was inactive. Besides, the Potency result in assay [2], in assay [3], in assay [4] and in assay [5] was “inactive” each time.
Consider `CC[n+]1c(/C=C/C=C2/N(C)c3ccccc3C2(C)C)sc2ccccc21`, for which the compound was called inactive in assay [1]. Moreover, the Potency in assay [2] is 19 µM (active); in assay [3], 31.6 µM (active); in assay [4], 3.16 µM (active); in assay [5], 0.891 µM (active).
In the case of `C=C1C[C@@]23CC[C@H]4[C@@](C)(CCC[C@@]4(C)C(=O)OC4OC(CO)C(O)C(O)C4O)[C@@H]2CC[C@]1(OC1OC(CO)C(O)C(O)C1OC1OC(CO)C(O)C(O)C1O)C3` (some centres not stated), the compound was classed as inactive in assay [1]. Further, the Potency result in assay [6], in assay [7], in assay [2], in assay [3] and in assay [5] was “inactive” each time.
For the compound `C[C@](Cc1ccc(O)c(O)c1)(NN)C(=O)O`, the compound was classed as inactive in assay [1]. Also, the Potency result in assay [6], in assay [2], in assay [3], in assay [4] and in assay [5] was “inactive” in each case.
Consider `OC[C@H]1O[C@H](n2cnc3c(N[C@H]4CCC[C@@H]4O)ncnc32)[C@H](O)[C@@H]1O`, for which, in assay [1], the call was inactive. Moreover, the Potency result in assay [6], in assay [2], in assay [3], in assay [4] and in assay [5] was “inactive” throughout.
In the case of `CCCCCCCCCCC(C)(C)C(=O)Nc1c(OC)cc(OC)cc1OC`, the compound was classed as inactive in assay [1]. For the same compound, the Potency entry in assay [6], in assay [7], in assay [2], in assay [4] and in assay [5] was “inactive” throughout. Moreover, the Potency in assay [3] was 44.7 µM (active).
For the compound `CC(O)C(O)[C@H]1CNc2nc(N)[nH]c(=O)c2N1` (some centres not stated), the outcome in assay [1] was inactive. Further, the Potency entry in assay [6], in assay [2], in assay [3], in assay [4] and in assay [5] was “inactive” throughout.
Take `CC(=O)SC1CC2=CC(=O)CC[C@]2(C)C2CC[C@@]3(C)C(CC[C@@]34CCC(=O)O4)C12` (some centres not stated): in assay [1], the compound was classed as inactive. In addition, the Potency result in assay [6], in assay [2], in assay [3] and in assay [4] was “inactive” in each case.
In the case of `Nc1ncnc2c1nc(Br)n2C1OC2COP(=O)(O)O[C@@H]2C1O` (some centres not stated), the call in assay [1] was inactive. Further, the Potency entry in assay [6], in assay [7], in assay [2], in assay [3], in assay [4] and in assay [5] was “inactive” each time.
For the compound `Cc1cc(Cn2cnc3c2C[C@@H](C(=O)O)N(C(=O)C(c2ccccc2)c2ccccc2)C3)ccc1N`, the result in assay [1] was inactive. The Potency result in assay [6], in assay [7], in assay [2], in assay [3], in assay [4] and in assay [5] was “inactive” in each case.
`Nc1nc2c(nc(Br)n2C2OC3COP(=O)(O)O[C@@H]3C2O)c(=O)[nH]1` (some centres not stated): the outcome in assay [1] was inactive. Also, the Potency result in assay [6], in assay [7], in assay [2], in assay [3], in assay [4] and in assay [5] was “inactive” in each case.

The record behind these values is PubChem BioAssay (NCATS).
